Test results reported in PubChem BioAssay.
Active and inactive are the calls of the source.

Columns and labels:
[1] = biological target: Albumin (Bos taurus) (UniProt P02769); test: compounds binding labelled BSA control protein – biochemical, small-molecule microarray, Alexa647 label, 635/667 nm fluorescence, artefact control for SMM control protein annotation, profiling panel (AID 1118); conditions: BSA-A647 binding, fluorescence 635 nm, higher = more signal;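 note: score merges 667 nm emission intensity and signal-to-noise per printed compound spot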
[2] = probe aXIP binding to arrayed compounds – biochemical, NeuroSMM set, 635/667 nm fluorescence, primary screen (AID 1119); conditions: small-molecule microarray, higher = more signal, called active from +8 up or from −8 down;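 note: probe is the protein aXip251-270 applied at 1 µg/mL to compound-printed slides; binding of probe to printed compounds measured as 667 nm fluorescence plus signal to noise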
[3] = probe aNOTCH3 binding on compound microarray – biochemical, small-molecule microarray, 635/667 nm fluorescence, primary screen (AID 1120); conditions: higher = more signal;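 note: probe is a biotin-tagged antibody raised against NOTCH3 rather than NOTCH3 protein; score merges spot fluorescence near 667 nm with spot signal to noise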
[4] = probe aNOTCH2 binding on compound microarray – biochemical, small-molecule microarray, 635/667 nm fluorescence, primary screen (AID 1121); conditions: higher = more signal;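 note: score merges feature fluorescence read at 667 nm with its signal to noise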
[5] = biological target: Carbonic anhydrase 2 (Homo sapiens) (UniProt P00918); test: compounds binding carbonic anhydrase 2 – biochemical, small-molecule microarray, Alexa647-labelled CAII, profiling panel (AID 1122); conditions: CAII-A647 binding fluorescence, higher = more signal
[6] = COS7 lysate on small-molecule microarray, probe aHis, 635 nm (AID 1123); conditions: COS7 cell lysate, fluorescence, higher = more signal;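 note: z-score combines 667nm fluorescence intensity with signal-to-noise per printed compound spot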
[7] = probe aLAP1 signal on lysate-treated microarray – cell lysate, small-molecule microarray, COS7 lysate, primary screen (AID 1124); conditions: probe aLAP1, fluorescence, higher = more signal;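 note: lysate comes from COS7 cells expressing LAP1 and is applied at 0.3 µg/mL; score merges spot fluorescence near 667 nm with signal-to-noise over triplicate slides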
[8] = system: Sam68 (KHDRBS1); test: compounds binding KHDRBS1 protein – biochemical, small-molecule microarray, 635 nm fluorescence, primary screen (AID 1125); conditions: higher = more signal;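 note: score merges 667 nm channel intensity with signal to noise over triplicate slides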
[9] = system: Chordin-like protein 2 (CHRDL2); test: compounds binding chordin-like 2 – biochemical, small-molecule microarray, 635 nm fluorescence, primary screen (AID 1126); conditions: fluorescence 635 nm, higher = more signal;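 note: printed compound slides probed with Chrdl2 protein at 4 µg/mL for 1 h at 4 C; score merges 667 nm emission intensity with signal to noise over three replicate slides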
[10] = biological target: Concanavalin-A (Canavalia ensiformis) (UniProt P02866); test: compounds binding concanavalin A lectin – biochemical, small-molecule microarray, Alexa647 label, 635 nm, artefact control for SMM control protein annotation, primary screen (AID 1127); conditions: ConA-A647 binding fluorescence, higher = more signal;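 note: z combines 667 nm emission intensity with signal-to-noise across three replicate slides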
[11] = compounds binding Alexa647 anti-His antibody – biochemical, small-molecule microarray, 635 nm fluorescence, artefact control for SMM control protein annotation, primary screen (AID 1128); conditions: higher = more signal;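 note: score merges feature fluorescence with signal-to-noise for each printed compound spot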
[12] = system: Human papillomavirus type 1a E7 protein (residues 1-88); test: HPV1a E7 small-molecule binders, primary screen, biochemical, small-molecule microarray, residues 1-88, 635 nm (AID 1129); conditions: small-molecule microarray binding, fluorescence 635 nm; higher = more signal
[13] = biological target: Focal adhesion kinase 1 (Homo sapiens) (UniProt Q05397); test: PTK2 protein binding on printed compound slides – biochemical, small-molecule microarray, 635/667 nm fluorescence, BSA, DTT, primary screen (AID 1130); conditions: 635 nm fluorescence, higher = more signal;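 note: composite of spot emission at 667 nm and signal to noise over triplicate slides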
[14] = system: Fibrinogen (Alexa647-labelled); test: Alexa647-fibrinogen binding to printed small molecules – biochemical, small-molecule microarray, 635/667 nm fluorescence, artefact control for SMM control-protein annotation, profiling panel (AID 1131); conditions: fibrinogen-A647 binding fluorescence, higher = more signal;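 note: z-score merges 667 nm fluorescence with per-spot signal-to-noise over triplicate slides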
[15] = biological target: Follistatin (Homo sapiens) (UniProt P19883); test: FST protein binding to printed compounds – biochemical, small-molecule microarray, 635/667 nm fluorescence, primary screen (AID 1132); conditions: 635 nm fluorescence, higher = more signal
[16] = biological target: Fibroblast growth factor 2 (Homo sapiens) (UniProt P09038); test: basic fibroblast growth factor binding to printed compounds – biochemical, small-molecule microarray, 635/667 nm fluorescence, primary screen (AID 1133); conditions: FGF2, fluorescence 635/667, higher = more signal
[17] = JC-1 mitochondrial potential readout, lung cancer cells – cell-based, A549, JC-1 fluorescence, basal, 24 h, 100 nL, profiling panel (AID 1138); conditions: higher = more signal;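 note: A549 lung adenocarcinoma cells under basal conditions with no added stimulus; test concentration not given here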
[18] = system: Lefty1; test: Lefty1 protein binding to printed compounds – biochemical, small-molecule microarray, 635/667 nm fluorescence, primary screen (AID 1139); conditions: fluorescence 635/667, higher = more signal
[19] = system: wheat germ agglutinin (Triticum aestivum), Alexa647-labelled; test: Alexa647-WGA lectin binding to printed small molecules – biochemical, small-molecule microarray, 635/667 nm fluorescence, artefact control for SMM control-protein annotation, profiling panel (AID 1140); conditions: WGA-A647 binding, 635 nm fluorescence, higher = more signal;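 note: score merges 667 nm feature emission with signal to noise over triplicate slides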
[20] = biological target: Luciferin 4-monooxygenase (Photinus pyralis) (UniProt P08659); test: inhibition of purified Photinus pyralis luciferase – biochemical, luminescence, purified enzyme, 2006 set, primary screen (AID 1141); conditions: purified firefly luciferase, SteadyGlo luminescence, 30 min; higher = more signal, called active from +8 up or from −8 down;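 note: cell-free assay with purified firefly luciferase at 100 ng per well in PBS; test concentration not given here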
Sequence of Luciferin 4-monooxygenase (Photinus pyralis) (P08659 whole entry, looked up): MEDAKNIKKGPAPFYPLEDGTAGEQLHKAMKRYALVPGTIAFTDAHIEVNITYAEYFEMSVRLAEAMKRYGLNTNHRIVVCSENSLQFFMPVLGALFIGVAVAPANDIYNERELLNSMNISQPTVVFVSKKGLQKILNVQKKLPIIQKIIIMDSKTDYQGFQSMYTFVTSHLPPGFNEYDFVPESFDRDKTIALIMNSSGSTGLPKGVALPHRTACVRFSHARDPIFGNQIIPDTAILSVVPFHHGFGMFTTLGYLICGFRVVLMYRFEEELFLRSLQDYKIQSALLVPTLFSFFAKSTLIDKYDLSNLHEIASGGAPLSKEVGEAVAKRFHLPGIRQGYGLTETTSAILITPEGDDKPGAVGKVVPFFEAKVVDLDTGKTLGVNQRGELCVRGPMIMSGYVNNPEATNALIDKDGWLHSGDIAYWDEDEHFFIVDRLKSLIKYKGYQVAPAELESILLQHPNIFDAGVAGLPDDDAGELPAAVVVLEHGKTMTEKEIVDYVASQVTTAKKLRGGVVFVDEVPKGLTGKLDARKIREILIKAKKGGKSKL

Sequence of Fibroblast growth factor 2 (Homo sapiens) (P09038 whole entry, looked up): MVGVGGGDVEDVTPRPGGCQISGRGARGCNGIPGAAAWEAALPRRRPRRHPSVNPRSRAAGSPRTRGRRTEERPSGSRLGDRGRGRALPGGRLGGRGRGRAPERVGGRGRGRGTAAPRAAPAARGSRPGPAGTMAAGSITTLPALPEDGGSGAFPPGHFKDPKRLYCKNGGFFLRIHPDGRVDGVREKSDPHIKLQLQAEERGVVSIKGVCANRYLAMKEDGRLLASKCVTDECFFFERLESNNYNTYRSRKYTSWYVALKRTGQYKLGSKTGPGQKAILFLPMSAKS
Sequence of Focal adhesion kinase 1 (Homo sapiens) (Q05397 whole entry, looked up): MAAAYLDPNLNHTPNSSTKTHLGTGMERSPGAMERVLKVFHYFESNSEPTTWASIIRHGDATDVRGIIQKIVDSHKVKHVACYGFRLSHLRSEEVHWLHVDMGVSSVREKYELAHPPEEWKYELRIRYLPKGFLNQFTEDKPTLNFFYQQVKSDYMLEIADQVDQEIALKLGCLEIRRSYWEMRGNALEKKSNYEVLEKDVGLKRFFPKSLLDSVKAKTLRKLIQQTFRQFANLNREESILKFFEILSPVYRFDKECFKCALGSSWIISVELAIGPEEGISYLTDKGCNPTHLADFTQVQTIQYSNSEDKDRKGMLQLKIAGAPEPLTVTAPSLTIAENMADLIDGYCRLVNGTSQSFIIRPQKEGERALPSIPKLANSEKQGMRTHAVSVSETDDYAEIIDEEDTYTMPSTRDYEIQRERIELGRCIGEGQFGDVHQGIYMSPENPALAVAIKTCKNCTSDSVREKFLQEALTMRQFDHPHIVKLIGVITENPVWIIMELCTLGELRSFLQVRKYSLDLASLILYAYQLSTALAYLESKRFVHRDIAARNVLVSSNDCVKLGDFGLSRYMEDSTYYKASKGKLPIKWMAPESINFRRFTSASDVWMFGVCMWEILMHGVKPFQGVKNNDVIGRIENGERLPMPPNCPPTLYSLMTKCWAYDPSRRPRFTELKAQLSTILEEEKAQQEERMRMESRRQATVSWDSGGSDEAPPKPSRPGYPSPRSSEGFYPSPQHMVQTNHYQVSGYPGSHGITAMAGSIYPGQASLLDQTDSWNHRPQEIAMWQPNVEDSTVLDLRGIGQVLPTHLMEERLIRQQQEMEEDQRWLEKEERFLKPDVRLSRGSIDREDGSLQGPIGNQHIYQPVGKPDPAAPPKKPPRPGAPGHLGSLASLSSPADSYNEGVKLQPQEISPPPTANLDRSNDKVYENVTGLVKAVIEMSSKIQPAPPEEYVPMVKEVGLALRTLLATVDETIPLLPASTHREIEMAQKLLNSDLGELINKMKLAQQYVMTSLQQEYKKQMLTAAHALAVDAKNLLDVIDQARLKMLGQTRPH
Sequence of Concanavalin-A (Canavalia ensiformis) (P02866 whole entry, looked up): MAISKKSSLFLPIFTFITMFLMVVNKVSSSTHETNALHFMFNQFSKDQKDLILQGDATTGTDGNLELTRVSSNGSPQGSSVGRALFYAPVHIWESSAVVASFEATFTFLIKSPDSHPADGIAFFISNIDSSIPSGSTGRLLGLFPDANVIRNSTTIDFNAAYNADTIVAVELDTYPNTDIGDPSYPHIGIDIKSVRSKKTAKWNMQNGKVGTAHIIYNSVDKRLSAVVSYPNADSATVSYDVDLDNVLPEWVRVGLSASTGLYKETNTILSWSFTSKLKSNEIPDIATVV
Sequence of Follistatin (Homo sapiens) (P19883 whole entry, looked up): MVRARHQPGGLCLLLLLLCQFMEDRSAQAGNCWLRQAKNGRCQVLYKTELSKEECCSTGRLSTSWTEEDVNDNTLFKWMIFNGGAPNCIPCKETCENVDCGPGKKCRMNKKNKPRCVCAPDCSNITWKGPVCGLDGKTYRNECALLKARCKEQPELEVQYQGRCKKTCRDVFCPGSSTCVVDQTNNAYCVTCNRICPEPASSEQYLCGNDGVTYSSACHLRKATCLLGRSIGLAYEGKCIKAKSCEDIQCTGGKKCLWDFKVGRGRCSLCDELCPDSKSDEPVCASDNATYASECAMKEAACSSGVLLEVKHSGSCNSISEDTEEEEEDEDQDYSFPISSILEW
Sequence of Albumin (Bos taurus) (P02769 whole entry, looked up): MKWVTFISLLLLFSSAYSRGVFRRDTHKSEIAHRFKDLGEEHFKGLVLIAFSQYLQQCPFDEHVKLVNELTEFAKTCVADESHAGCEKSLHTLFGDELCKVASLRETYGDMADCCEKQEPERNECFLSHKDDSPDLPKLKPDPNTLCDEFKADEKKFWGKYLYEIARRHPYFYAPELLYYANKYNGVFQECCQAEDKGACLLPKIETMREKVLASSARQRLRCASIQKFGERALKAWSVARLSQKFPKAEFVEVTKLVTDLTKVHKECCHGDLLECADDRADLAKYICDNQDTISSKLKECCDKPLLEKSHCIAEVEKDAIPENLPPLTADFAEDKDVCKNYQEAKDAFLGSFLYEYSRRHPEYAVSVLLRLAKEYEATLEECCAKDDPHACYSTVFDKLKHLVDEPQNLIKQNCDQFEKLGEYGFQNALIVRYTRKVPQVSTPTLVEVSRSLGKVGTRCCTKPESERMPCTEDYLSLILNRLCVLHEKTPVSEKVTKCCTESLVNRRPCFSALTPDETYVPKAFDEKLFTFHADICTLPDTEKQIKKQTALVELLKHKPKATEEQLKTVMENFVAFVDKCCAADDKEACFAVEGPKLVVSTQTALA

Structure (SMILES)	composite z-score [1]	composite Z-score [2]	composite z-score [3]	composite z-score [4]	composite z-score [5]	composite z-score [6]	composite z-score [7]	composite z-score [8]	composite z-score [9]	composite z-score [10]	composite z-score [11]	composite z-score [12]	composite z-score [13]	composite z-score [14]	composite z-score [15]	composite z-score [16]	z-score [17]	composite z-score [18]	composite z-score [19]	z-score [20]
C=CC[C@@H]1C=C[C@H](Oc2ccc(C)cc2)[C@@H](COC(=O)NCc2cccc3ccccc23)O1	0.427	0.339 (inactive)	-0.0328	-0.127	0.023	0.502	-0.106	-0.256	0.338	-0.749	1.21	0.703	0.433	0.216	0.285	0.07	1.34	0.574	0.115	-0.0167 (inactive)
O=C1CCCC=C1C(O)C1CCCCC1 (stereo not given)	-0.0548	-0.0549 (inactive)	-0.0325	-0.0818	-0.102	0.181	-0.607	-0.429	0.214	-0.275	-0.481	-0.568	-0.365	-0.206	0.316	-0.297	0.168	0.562	-0.0135	-0.376 (inactive)
CCOC(=O)[C@H](Cc1ccccc1)NC(=O)CCC1CC(OC(=O)NCCc2ccc(F)cc2)CC2(CCCC(COC(=O)NCCOc3ccccc3)O2)O1 (stereo not given in full)	0.595	-0.275 (inactive)	0.0833	-0.0189	0.0403	0.585	0.283	1.29	0.508	0.909	0.569	1.18	0.237	0.855	0.557	1.24	0.678	1.29	0.362	0.46 (inactive)
C#CCCCON=C1[C@H]2CCn3c(=O)n([C@@H](CC)c4ccccc4)c(=O)n3[C@H]2[C@H](O)[C@@H]2O[C@H]12	0.0481	-0.15 (inactive)	-0.0918	-0.0745	0.59	0.219	-0.131	0.113	0.0573	0.154	0.114	-0.256	0.235	-0.509	0.587	0.639	0.351	0.368	0.283	-0.0508 (inactive)
Cc1ccc(S(=O)(=O)N[C@@H]2COC(=O)CC=C[C@@H](C)[C@H](NS(=O)(=O)c3ccc(C)cc3)COC(=O)[C@H](C)NC(=O)CC=C[C@H]2C)cc1	-0.953	-0.211 (inactive)	-0.0647	-0.0808	-0.548	-1.18	-0.108	-1.17	0.835	-1.46	-0.563	-0.676	-0.1	-0.111	0.72	0.499	0.73	0.61	0.0658	-0.743 (inactive)
CCOC(=O)CCN1C(=O)[C@H]2[C@H]3[C@H](O)[C@H](O)CC(=NNC(=O)OCc4ccccc4)[C@H]3CC[C@H]2C1=O	-0.914	0.734 (inactive)	0.232	-0.0309	-0.67	-1.26	-0.0688	-1.01	1.4	-0.636	-0.954	-0.746	-0.355	-0.714	0.44	0.386	-0.674	0.742	-0.547	0.292 (inactive)
